From PubChem BioAssay (NCI) come the findings set out here.

Assay [1] in a line: NCI Yeast Anticancer Drug Screen. Data for the rad50 strain (AID 155).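 Further: 0% = growth of vehicle-only cultures of the same strain.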 The following applies: S. cerevisiae rad50 strain growth inhibition, stronger effect = higher value. The essentials: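 DNA repair mutant yeast, compound exposure, growth read-out; inhibition is taken relative to vehicle.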
Assay [2] is described as follows: NCI Yeast Anticancer Drug Screen. Data for the mec2-1 strain (AID 157). The following applies: S. cerevisiae mec2-1 strain, stronger effect = higher value. The essentials:
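Each compound was tested on mec2-1 yeast, a strain altered in DNA damage repair or cell cycle control. Growth inhibition is reported relative to vehicle.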

A short description of assay [3]: NCI Yeast Anticancer Drug Screen. Data for the sgs1 mgt1 strain (AID 161).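 Further: 0% = growth of cultures given vehicle only.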 The conditions noted are these: S. cerevisiae sgs1 mgt1 strain, stronger effect = higher value. In a few lines:
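Genetically altered yeast, compound exposure, growth inhibition relative to vehicle.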

A short description of assay [4]: NCI Yeast Anticancer Drug Screen. Data for the cln2 rad14 strain (AID 165).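 Further: 0% = growth equal to vehicle treated cultures.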 The conditions noted are these: S. cerevisiae cln2 rad14 strain, stronger effect = higher value. In a few lines: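 Test compounds were added to cln2 rad14 yeast cultures; inhibition of growth was then determined by comparison with vehicle treatment.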
A short description of assay [5]: NCI Yeast Anticancer Drug Screen. Data for the bub3 strain (AID 167). The conditions noted are these: S. cerevisiae bub3 mutant strain, stronger effect = higher value. In a few lines: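 In this screen, a yeast mutant lacking normal mitotic checkpoint function is challenged with compound. Relative growth versus vehicle gives the inhibition value.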
Assay [6] is described as follows: NCI Yeast Anticancer Drug Screen. Data for the mlh1 rad18 strain (AID 175). The conditions noted are these: S. cerevisiae mlh1 rad18 strain growth inhibition, stronger effect = higher value. The essentials:
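Inhibition values reflect reduced growth of mutant yeast versus vehicle-treated controls following compound exposure; the mutations affect DNA damage repair.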

Setting [7] is: at 5.0 µM (retest, dose inferred, filed as 0.5).
[8] abbreviates: at 50.0 µM (retest, dose inferred, filed as 5.0).

Molecules are shown by their SMILES. The panel holds about 79,000 compounds, 15% with a hit somewhere; the sample as a whole holds those more often. Unmarked numbers belong to inactive results. Active and inactive are the calls of the source. No stated cut-off is given here; in the data, active means growth inhibition above about 70%; inactive means the rest.

Regarding `CC(=O)c1c(O)c2ccc(Cl)cc2[nH]c1=O`, the growth inhibition was 73% (active) in assay [1] (setting [7]); 90% (active) in assay [1] (setting [8]); 79.2% (active) in assay [1] (at 50.0 µM); 36% in assay [2] (setting [7]); 87% (active) in assay [2] (setting [8]); 14.7% in assay [2] (at 50.0 µM). The growth inhibition in assay [3] (setting [7]) was 79% (active); in assay [3] (setting [8]), 95% (active); in assay [3] (at 50.0 µM) it was 83.2% (active); in assay [4] (setting [7]) it was 25%; in assay [4] (setting [8]), 59%; in assay [4] (at 50.0 µM), 31.5%. Moreover, the growth inhibition in assay [5] (setting [7]) is 71% (active); in assay [5] (setting [8]), 91% (active); in assay [5] (at 50.0 µM), 38.2%; in assay [6] (setting [7]), 72% (active); in assay [6] (setting [8]) it was 94% (active); in assay [6] (at 50.0 µM), 66.7%.

Regarding `CC(=O)Oc1ccc(N2C(=O)C=CC2=O)cc1`, the growth inhibition in assay [1] (setting [7]) was 86% (active); in assay [1] (setting [8]), 99% (active); in assay [1] (at 50.0 µM) it was 98.8% (active); in assay [2] (setting [7]), 81% (active); in assay [2] (setting [8]), 100% (active); in assay [2] (at 50.0 µM), 99.1% (active). Besides, the growth inhibition in assay [3] (setting [7]) was 67%; in assay [3] (setting [8]), 99% (active); in assay [3] (at 50.0 µM) it was 52%; in assay [4] (setting [7]), 56%; in assay [4] (setting [8]), 100% (active); in assay [4] (at 50.0 µM), 54.2%. Also, the growth inhibition in assay [5] (setting [7]) was 87% (active); in assay [5] (setting [8]) it was 99% (active); in assay [5] (at 50.0 µM) it was 99% (active); in assay [6] (setting [7]) it was 41%; in assay [6] (setting [8]), 100% (active); in assay [6] (at 50.0 µM) it was 52.5%.

Turning to `CC1=CC(O)(c2ccc(-c3ccccc3Cl)cc2)OC1=O` (stereo not given), the growth inhibition in assay [1] (setting [7]) is -8%; in assay [1] (setting [8]), 90% (active); in assay [1] (at 50.0 µM), 90.2% (active); in assay [2] (setting [7]), 0%; in assay [2] (setting [8]), 96% (active); in assay [2] (at 50.0 µM), 94.8% (active). For the same molecule, the growth inhibition is -1% in assay [3] (setting [7]); 88% (active) in assay [3] (setting [8]); 92.1% (active) in assay [3] (at 50.0 µM); -19% in assay [4] (setting [7]); 87% (active) in assay [4] (setting [8]); 90.9% (active) in assay [4] (at 50.0 µM). Besides, the growth inhibition in assay [5] (setting [7]) is -11%; in assay [5] (setting [8]) it was 95% (active); in assay [5] (at 50.0 µM) it was 89.3% (active); in assay [6] (setting [7]) it was -9%; in assay [6] (setting [8]), 94% (active); in assay [6] (at 50.0 µM) it was 96.3% (active).

As to `C1Cc2c3c4c(c5c2C(C1)CCC5)CCCC4CCC3`, the growth inhibition is -5% in assay [1] (setting [7]); 8% in assay [1] (setting [8]); -11.5% in assay [1] (at 50.0 µM); 1% in assay [2] (setting [7]); 17% in assay [2] (setting [8]); 10.3% in assay [2] (at 50.0 µM). Moreover, the growth inhibition is -1% in assay [3] (setting [7]); 13% in assay [3] (setting [8]); 0% in assay [3] (at 50.0 µM); 3% in assay [4] (setting [7]); -1% in assay [4] (setting [8]); 34.2% in assay [4] (at 50.0 µM). The growth inhibition was 15% in assay [5] (setting [7]); 8% in assay [5] (setting [8]); -0.85% in assay [5] (at 50.0 µM); -1% in assay [6] (setting [7]); 10% in assay [6] (setting [8]); -2.25% in assay [6] (at 50.0 µM).

`CCCCCCCCCCCCCC(N)c1ccc(C)cc1` (stereo not given): the growth inhibition is 60% in assay [1] (setting [7]); 97% (active) in assay [1] (setting [8]); 99% (active) in assay [1] (at 50.0 µM); 0% in assay [2] (setting [7]); 98% (active) in assay [2] (setting [8]); 99.2% (active) in assay [2] (at 50.0 µM). Also, the growth inhibition in assay [3] (setting [7]) was 99% (active); in assay [3] (setting [8]), 98% (active); in assay [3] (at 50.0 µM), 99.5% (active); in assay [4] (setting [7]), 3%; in assay [4] (setting [8]), 97% (active); in assay [4] (at 50.0 µM), 97.7% (active). In addition, the growth inhibition was 13% in assay [5] (setting [7]); 97% (active) in assay [5] (setting [8]); 98.5% (active) in assay [5] (at 50.0 µM); 33% in assay [6] (setting [7]); 97% (active) in assay [6] (setting [8]); 98.3% (active) in assay [6] (at 50.0 µM).

For `CC1=NC(C)C(C)S1` (stereo not given), the growth inhibition is -1% in assay [1] (setting [7]); 3% in assay [1] (setting [8]); 9.45% in assay [1] (at 50.0 µM); 0% in assay [2] (setting [7]); 0% in assay [2] (setting [8]); 5.5% in assay [2] (at 50.0 µM). The growth inhibition is -1% in assay [3] (setting [7]); 1% in assay [3] (setting [8]); -2.5% in assay [3] (at 50.0 µM); 4% in assay [4] (setting [7]); 0% in assay [4] (setting [8]); 16.1% in assay [4] (at 50.0 µM). Besides, the growth inhibition in assay [5] (setting [7]) is 3%; in assay [5] (setting [8]) it was 3%; in assay [5] (at 50.0 µM), 55.9%; in assay [6] (setting [7]), 2%; in assay [6] (setting [8]), 4%; in assay [6] (at 50.0 µM), 12.7%.

For the molecule `CCCCN(CCCC)/N=C\C1=C2NC(=O)/C(C)=C\C=C/C(OC)C(OC(N)=O)/C(C)=C/C(C)C(O)C(OC)CC(C)CC(=C(OC)C1=O)C2=O` (stereo not given), the growth inhibition in assay [1] (setting [7]) was 2%; in assay [1] (setting [8]), 81% (active); in assay [1] (at 50.0 µM) it was 54.4%; in assay [2] (setting [7]) it was -2%; in assay [2] (setting [8]), 87% (active); in assay [2] (at 50.0 µM) it was 48.4%. The growth inhibition in assay [3] (setting [7]) was -4%; in assay [3] (setting [8]), 89% (active); in assay [3] (at 50.0 µM), 47.9%; in assay [4] (setting [7]) it was -8%; in assay [4] (setting [8]) it was 78% (active); in assay [4] (at 50.0 µM), 47.6%. The growth inhibition in assay [5] (setting [7]) was -3%; in assay [5] (setting [8]), 32%; in assay [5] (at 50.0 µM), 44%; in assay [6] (setting [7]), -2%; in assay [6] (setting [8]) it was 80% (active); in assay [6] (at 50.0 µM) it was 60.5%.

For the molecule `O=c1[nH]c2ccccc2c2oc3ccccc3c12`, the growth inhibition in assay [1] (setting [7]) was -14%; in assay [1] (setting [8]), 83% (active); in assay [1] (at 50.0 µM) it was 63.5%; in assay [2] (setting [7]), -10%; in assay [2] (setting [8]) it was 71% (active); in assay [2] (at 50.0 µM), 51.5%. In addition, the growth inhibition was -4% in assay [3] (setting [7]); 69% in assay [3] (setting [8]); 64.5% in assay [3] (at 50.0 µM); 18% in assay [4] (setting [7]); 32% in assay [4] (setting [8]); 25.4% in assay [4] (at 50.0 µM). For the same molecule, the growth inhibition was -10% in assay [5] (setting [7]); 88% (active) in assay [5] (setting [8]); 46.5% in assay [5] (at 50.0 µM); -18% in assay [6] (setting [7]); 94% (active) in assay [6] (setting [8]); 68.3% in assay [6] (at 50.0 µM).

With `O=C(c1ccc(Cl)c([N+](=O)[O-])c1)c1ccc(Cl)c([N+](=O)[O-])c1`, the growth inhibition is 21% in assay [1] (setting [7]); 93% (active) in assay [1] (setting [8]); 59% in assay [1] (at 50.0 µM); 12% in assay [2] (setting [7]); 94% (active) in assay [2] (setting [8]); 93.4% (active) in assay [2] (at 50.0 µM). In addition, the growth inhibition is 13% in assay [3] (setting [7]); 90% (active) in assay [3] (setting [8]); 85% (active) in assay [3] (at 50.0 µM); 1% in assay [4] (setting [7]); 80% (active) in assay [4] (setting [8]); 39.5% in assay [4] (at 50.0 µM). Moreover, the growth inhibition in assay [5] (setting [7]) is -8%; in assay [5] (setting [8]), 95% (active); in assay [5] (at 50.0 µM), 96.2% (active); in assay [6] (setting [7]), 24%; in assay [6] (setting [8]) it was 96% (active); in assay [6] (at 50.0 µM) it was 96.7% (active).

For `O=[N+]([O-])c1cnc(F)c(Br)c1`, the growth inhibition in assay [1] (setting [7]) was 99% (active); in assay [1] (setting [8]), 99% (active); in assay [1] (at 50.0 µM), 99.1% (active); in assay [2] (setting [7]), 99% (active); in assay [2] (setting [8]), 100% (active); in assay [2] (at 50.0 µM) it was 99.2% (active). The growth inhibition is 99% (active) in assay [3] (setting [7]); 99% (active) in assay [3] (setting [8]); 99.2% (active) in assay [3] (at 50.0 µM); 98% (active) in assay [4] (setting [7]); 99% (active) in assay [4] (setting [8]); 98.7% (active) in assay [4] (at 50.0 µM). Besides, the growth inhibition is 99% (active) in assay [5] (setting [7]); 99% (active) in assay [5] (setting [8]); 99.1% (active) in assay [5] (at 50.0 µM); 99% (active) in assay [6] (setting [7]); 99% (active) in assay [6] (setting [8]); 99.3% (active) in assay [6] (at 50.0 µM).
